# Legend:
# [1] = target: Tyrosine-protein kinase SYK (Homo sapiens) (UniProt P43405); settings: at 10 µM
# [2] = target: T1, Mitogen-activated protein kinase kinase kinase 7 (Homo sapiens) (UniProt O43318); settings: at 1 µM
# T1 sequence (whole entry): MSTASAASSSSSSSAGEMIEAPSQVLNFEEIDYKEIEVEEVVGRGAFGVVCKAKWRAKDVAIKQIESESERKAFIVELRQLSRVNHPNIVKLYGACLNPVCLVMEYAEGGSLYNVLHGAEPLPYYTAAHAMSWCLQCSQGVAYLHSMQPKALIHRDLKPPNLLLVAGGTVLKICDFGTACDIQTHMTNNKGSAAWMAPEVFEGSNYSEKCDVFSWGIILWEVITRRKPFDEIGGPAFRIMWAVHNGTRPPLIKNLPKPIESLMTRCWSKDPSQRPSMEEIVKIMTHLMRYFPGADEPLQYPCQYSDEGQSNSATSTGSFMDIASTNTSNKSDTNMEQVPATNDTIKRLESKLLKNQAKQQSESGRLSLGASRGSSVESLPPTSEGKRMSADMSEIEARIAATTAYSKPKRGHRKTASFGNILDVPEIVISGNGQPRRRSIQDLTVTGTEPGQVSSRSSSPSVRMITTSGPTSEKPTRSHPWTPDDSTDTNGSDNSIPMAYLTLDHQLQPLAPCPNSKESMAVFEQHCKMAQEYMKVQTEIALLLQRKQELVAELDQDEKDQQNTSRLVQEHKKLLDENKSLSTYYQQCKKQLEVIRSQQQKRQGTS
# [3] = target: T1, Mitogen-activated protein kinase kinase kinase 7 (Homo sapiens); settings: at 10 µM
# [4] = target: T2, Serine/threonine-protein kinase TAO1 (Homo sapiens) (UniProt Q7L7X3); settings: at 1 µM
# T2 sequence (whole entry): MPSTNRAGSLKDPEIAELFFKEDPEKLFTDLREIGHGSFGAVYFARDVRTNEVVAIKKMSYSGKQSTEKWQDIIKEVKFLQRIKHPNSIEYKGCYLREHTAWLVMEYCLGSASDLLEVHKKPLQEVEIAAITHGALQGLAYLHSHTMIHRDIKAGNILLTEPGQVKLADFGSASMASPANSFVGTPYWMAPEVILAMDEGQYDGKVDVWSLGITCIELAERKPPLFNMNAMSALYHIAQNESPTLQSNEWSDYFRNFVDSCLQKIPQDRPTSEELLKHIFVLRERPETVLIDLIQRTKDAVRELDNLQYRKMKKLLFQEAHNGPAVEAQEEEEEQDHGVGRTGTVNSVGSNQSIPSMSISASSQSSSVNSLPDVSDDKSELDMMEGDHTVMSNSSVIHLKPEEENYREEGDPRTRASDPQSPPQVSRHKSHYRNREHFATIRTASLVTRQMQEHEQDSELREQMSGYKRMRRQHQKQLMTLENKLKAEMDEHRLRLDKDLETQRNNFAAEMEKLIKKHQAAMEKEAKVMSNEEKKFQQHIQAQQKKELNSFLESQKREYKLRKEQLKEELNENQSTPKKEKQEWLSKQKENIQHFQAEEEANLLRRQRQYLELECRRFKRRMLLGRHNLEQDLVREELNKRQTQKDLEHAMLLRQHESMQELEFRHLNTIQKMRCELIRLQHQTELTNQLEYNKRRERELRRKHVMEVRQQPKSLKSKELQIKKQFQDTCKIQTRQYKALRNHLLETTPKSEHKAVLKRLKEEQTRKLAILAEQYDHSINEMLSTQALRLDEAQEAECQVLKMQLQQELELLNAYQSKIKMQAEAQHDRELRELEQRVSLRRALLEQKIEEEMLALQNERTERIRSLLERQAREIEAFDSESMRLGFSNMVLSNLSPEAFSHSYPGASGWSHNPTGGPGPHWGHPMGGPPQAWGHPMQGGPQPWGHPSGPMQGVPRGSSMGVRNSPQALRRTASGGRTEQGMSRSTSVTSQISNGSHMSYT
# [5] = target: T2, Serine/threonine-protein kinase TAO1 (Homo sapiens); settings: at 10 µM
# [6] = target: T3, Serine/threonine-protein kinase TAO2 (Homo sapiens) (UniProt Q9UL54); settings: at 1 µM
# T3 sequence (whole entry): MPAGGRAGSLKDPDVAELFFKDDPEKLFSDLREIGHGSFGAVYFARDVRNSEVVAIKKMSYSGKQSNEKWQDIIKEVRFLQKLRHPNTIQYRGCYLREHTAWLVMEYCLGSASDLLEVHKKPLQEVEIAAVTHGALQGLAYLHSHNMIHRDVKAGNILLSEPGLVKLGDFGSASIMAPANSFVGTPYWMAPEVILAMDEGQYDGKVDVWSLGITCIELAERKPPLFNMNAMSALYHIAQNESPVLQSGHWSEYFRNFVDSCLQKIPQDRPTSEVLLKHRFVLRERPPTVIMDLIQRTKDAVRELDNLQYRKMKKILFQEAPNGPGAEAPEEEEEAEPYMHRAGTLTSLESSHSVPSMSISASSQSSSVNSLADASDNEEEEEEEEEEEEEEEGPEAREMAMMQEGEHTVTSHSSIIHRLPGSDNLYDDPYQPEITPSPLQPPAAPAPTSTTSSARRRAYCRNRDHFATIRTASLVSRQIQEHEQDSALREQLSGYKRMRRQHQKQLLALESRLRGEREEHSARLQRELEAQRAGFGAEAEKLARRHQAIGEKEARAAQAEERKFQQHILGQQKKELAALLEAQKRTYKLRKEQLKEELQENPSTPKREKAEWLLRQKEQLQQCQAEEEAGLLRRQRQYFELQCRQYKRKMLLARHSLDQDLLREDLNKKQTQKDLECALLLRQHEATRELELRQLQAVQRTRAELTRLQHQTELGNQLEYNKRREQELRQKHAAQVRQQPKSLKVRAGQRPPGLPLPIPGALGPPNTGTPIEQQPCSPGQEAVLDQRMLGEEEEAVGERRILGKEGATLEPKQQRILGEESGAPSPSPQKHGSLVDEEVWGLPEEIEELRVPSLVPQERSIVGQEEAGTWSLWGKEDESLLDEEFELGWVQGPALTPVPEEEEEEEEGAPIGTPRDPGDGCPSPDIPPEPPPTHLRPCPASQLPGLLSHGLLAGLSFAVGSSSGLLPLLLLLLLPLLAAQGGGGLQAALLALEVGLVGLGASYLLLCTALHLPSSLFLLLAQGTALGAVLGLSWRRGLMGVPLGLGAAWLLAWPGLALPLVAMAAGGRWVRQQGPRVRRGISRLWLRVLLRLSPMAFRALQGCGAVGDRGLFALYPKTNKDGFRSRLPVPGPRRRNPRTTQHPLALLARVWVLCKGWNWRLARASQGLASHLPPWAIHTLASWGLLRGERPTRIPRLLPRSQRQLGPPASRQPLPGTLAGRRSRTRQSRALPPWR
# [7] = target: T3, Serine/threonine-protein kinase TAO2 (Homo sapiens); settings: at 10 µM
# [8] = target: T4, Serine/threonine-protein kinase TAO3 (Homo sapiens) (UniProt Q9H2K8); settings: at 1 µM
# T4 sequence (whole entry): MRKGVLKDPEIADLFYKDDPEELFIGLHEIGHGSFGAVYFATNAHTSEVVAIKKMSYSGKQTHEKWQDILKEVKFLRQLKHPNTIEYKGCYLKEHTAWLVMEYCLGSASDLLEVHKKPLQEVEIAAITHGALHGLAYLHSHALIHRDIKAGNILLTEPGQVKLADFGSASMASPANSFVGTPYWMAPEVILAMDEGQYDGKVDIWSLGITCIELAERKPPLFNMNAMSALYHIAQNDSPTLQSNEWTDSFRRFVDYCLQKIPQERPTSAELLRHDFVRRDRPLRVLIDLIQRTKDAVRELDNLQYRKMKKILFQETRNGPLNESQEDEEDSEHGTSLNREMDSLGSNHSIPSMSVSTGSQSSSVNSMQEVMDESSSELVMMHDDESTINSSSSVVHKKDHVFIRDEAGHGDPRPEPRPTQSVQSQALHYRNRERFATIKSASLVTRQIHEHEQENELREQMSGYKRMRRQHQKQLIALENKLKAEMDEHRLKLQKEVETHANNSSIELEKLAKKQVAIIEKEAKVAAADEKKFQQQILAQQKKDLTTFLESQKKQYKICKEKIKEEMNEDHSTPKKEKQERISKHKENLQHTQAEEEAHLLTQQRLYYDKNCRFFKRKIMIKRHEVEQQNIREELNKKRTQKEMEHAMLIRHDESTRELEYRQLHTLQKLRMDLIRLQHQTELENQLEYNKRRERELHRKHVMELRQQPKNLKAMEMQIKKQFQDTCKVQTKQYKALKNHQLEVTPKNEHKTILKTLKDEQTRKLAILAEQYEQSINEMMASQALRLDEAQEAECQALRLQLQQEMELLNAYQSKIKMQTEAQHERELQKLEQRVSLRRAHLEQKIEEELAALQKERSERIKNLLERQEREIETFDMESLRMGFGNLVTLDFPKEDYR
# [9] = target: T4, Serine/threonine-protein kinase TAO3 (Homo sapiens); settings: at 10 µM
# [10] = target: T5, Serine/threonine-protein kinase TBK1 (Homo sapiens) (UniProt Q9UHD2); settings: at 1 µM
# T5 sequence (whole entry): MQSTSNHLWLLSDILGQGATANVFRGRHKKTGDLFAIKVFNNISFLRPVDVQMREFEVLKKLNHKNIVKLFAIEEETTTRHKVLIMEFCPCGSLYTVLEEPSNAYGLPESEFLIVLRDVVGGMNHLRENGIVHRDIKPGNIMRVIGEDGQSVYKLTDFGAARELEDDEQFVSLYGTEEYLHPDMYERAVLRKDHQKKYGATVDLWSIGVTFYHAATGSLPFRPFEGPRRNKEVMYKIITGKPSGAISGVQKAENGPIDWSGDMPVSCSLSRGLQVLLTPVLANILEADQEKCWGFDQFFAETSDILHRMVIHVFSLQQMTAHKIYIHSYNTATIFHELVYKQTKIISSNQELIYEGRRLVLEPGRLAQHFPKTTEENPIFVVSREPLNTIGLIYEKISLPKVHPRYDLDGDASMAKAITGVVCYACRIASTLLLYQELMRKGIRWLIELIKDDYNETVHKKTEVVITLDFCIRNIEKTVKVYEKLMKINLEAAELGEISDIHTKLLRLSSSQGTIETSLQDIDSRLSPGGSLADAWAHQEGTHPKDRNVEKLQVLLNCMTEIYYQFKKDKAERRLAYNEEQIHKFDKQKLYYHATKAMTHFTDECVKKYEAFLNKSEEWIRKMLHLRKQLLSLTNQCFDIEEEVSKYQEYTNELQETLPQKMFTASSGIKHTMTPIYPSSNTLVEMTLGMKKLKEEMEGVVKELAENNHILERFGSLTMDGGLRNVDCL
compound,measurement,setting,value
COc1ccc(OC)c2c(=S)c3ccccc3[nH]c12,residual activity,[1],96%
same,residual activity,[2],95%
same,residual activity,[3],81%
same,residual activity,[4],82%
same,residual activity,[5],91%
same,residual activity,[6],90%
same,residual activity,[7],87%
same,residual activity,[8],96%
same,residual activity,[9],90%
same,residual activity,[10],82%

# From ChEMBL document CHEMBL2218924, “A broad activity screen in support of a chemogenomic map for kinase signalling research and drug discovery” (Biochem J, 2013)
